Assay outcomes deposited in PubChem BioAssay by Broad Institute.
PAX8 inh HTS – inhibitors of PAX8 transcriptional activity in RMG-I cells; RMG-I TPO-luciferase reporter, SteadyGlo, 24 h; inhibition, % at 12.6 µM; hit rate 1.2% among 360,000; AID 652154;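 active = mean replicate inhibition at least 60% with every replicate also reaching 60%; inconclusive = only one of the two criteria is met; inactive = mean below 60% and not all replicates reaching 60%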;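 also: luciferase light reporting Pax8 driven TPO promoter activity; plate controls were median of neutral control wells for no effect and mitoxantrone controls for full effect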
Shn3 inh set2 – Schnurri-3 reporter inhibition in Clone20 osteoblasts. Clone20 osteoblast Shn3 3'UTR firefly luciferase, 24 h. inhibition, % at 12.5 µM. hit rate 0.52% among 360,000;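 active = mean inhibition of at least 75% with every replicate also reaching 75%; inconclusive = mean inhibition at least 75% but some replicate below; inactive = mean inhibition below 75%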;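 also: 0% = median of neutral control wells and 100% = pilot-screen positive control compound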
N-glyco inh – N-linked glycosylation inhibition; reporter increase, % at 12.5 µM; hit rate 0.23% among 360,000; D54 ERlucT glycosylation luciferase reporter, 24 h; percent of 100 nM tunicamycin response;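 active = mean luciferase reporter signal, scaled so untreated is 0 and the glycosylation-blocking control 100, at or above a set limit in every replicate; inconclusive = mean reaches the limit but not every replicate does; inactive = mean below the limit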;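 also: luciferase carries N-glycosylation sites so blocking glycosylation raises the light; 0% = median of neutral control wells and 100% = median of 100 nM tunicamycin wells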
NSD2 inh – NSD2 (human) methyltransferase inhibition; NSD2 peptide methylation, AlphaScreen, 120 min; inhibition, % at 12.5 µM; hit rate 0.54% among 310,000; in the data active = inhibition above about 50%
Target sequence (O96028 whole entry, looked up): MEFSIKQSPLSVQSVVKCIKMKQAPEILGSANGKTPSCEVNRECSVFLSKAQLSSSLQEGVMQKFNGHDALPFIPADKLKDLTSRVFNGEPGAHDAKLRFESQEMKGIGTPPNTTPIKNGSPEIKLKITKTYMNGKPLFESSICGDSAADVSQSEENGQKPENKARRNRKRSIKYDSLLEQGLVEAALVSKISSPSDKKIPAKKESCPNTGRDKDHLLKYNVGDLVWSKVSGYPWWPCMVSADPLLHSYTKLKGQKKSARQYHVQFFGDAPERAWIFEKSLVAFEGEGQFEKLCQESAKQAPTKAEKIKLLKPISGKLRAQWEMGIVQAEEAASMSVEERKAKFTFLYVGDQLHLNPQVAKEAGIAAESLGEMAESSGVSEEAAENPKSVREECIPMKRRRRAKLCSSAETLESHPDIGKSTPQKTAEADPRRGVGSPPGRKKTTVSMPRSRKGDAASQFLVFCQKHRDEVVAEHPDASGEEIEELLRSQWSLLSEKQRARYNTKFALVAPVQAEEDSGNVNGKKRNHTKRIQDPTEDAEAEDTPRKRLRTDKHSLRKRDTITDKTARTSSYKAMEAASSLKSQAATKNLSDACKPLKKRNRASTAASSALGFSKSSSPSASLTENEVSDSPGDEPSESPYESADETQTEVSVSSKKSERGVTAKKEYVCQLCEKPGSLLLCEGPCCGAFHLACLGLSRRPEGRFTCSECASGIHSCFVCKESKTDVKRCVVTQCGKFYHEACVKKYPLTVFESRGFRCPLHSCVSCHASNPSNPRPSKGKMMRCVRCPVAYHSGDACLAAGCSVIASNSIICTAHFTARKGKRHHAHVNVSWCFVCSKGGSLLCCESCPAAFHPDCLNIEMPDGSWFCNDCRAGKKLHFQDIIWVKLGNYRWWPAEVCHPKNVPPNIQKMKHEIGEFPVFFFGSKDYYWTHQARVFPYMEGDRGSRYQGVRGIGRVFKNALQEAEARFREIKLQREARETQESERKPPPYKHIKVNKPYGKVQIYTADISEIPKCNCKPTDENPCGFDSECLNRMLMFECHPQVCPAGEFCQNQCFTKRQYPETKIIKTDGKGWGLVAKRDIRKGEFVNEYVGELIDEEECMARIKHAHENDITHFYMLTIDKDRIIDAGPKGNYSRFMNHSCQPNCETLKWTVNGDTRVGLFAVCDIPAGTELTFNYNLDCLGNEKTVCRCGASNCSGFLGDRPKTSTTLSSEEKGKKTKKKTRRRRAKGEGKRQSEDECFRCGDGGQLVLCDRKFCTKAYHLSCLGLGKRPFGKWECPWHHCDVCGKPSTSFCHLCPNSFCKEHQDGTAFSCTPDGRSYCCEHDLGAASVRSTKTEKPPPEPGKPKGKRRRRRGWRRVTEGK
EBV LMP1 NFkB – reduces LMP1-driven NF-kappaB luciferase signal. LMP1-induced NF-kappaB luciferase reporter cells, luminescence. inhibition, % at 12.5 µM. hit rate 0.69% among 350,000. AID 504558; in the data active = inhibition above about 41%; inconclusive = no clear call, values can overlap the other calls;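 also: 0% = neutral control wells and 100% = reference inhibitor control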
Env fusion inh – HIV envelope-mediated fusion inhibition | inhibition, % at 12.3 µM | AID 651610 | hit rate 1.1% among 360,000 | HeLa-JRFL Env/CEM21 cell fusion, luciferase;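 active = mean replicate inhibition score of at least 50 and every replicate individually at or above 50; inconclusive = only one of the two criteria met; inactive = mean below 50 and not all replicates reaching 50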;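 also: 0% = plate neutral controls and 100% = maraviroc near 300 nM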
Alpha artifact – counter-screen for NSD2 inhibitors: AlphaScreen artifacts | AID 1053174 | hit rate 9.4% among 1,500 | AC35, µM (series often up to 10 µM), inactives show top-dose activity change, negative = signal loss | shares compounds with NSD2 inh | AlphaScreen artifact counterscreen, preloaded methylated H4 peptide; call rule not given here
* hit, by the source's call; i = inactive; ? = inconclusive; · = no result shown; [ ] = dose if it differs, or a comment. Hits are enriched below; roughly 2.8% of the tested compounds scored in any of these assays.

SMILES	PAX8 inh HTS	Shn3 inh set2	N-glyco inh	NSD2 inh	EBV LMP1 NFkB	Env fusion inh	Alpha artifact
CCOC(=O)/C(C#N)=C/c1cc2cc(C)c(C)cc2nc1Cl	-45.8	-36.9	3.2	24.6	-6.5	-21.0	·
c1ccc(CNc2nc(-c3cccnc3)nc3ccccc23)cc1	8.5	8.5	2.3	-1.3	-2.0	7.7	·
N#CCC(=O)c1sccc1-n1cccc1	26.9	8.4	1.3	91.9*	2.9	0.2	-4.6%
CCOC(=O)Nc1cc(C(=O)OC)ccc1C	-1.7	-14.8	2.4	119.4*	-0.3	-69.8	5.2%
N#C/C(=C\c1ccc(N2CCOCC2)o1)C(=O)NCC1CCCO1 (stereo not drawn)	-24.4	-5.7	3.6	4.2	-1.4	18.2	·
C[C@H]1CN([C@@H](C)CO)C(=O)c2cc(-c3cncnc3)cnc2O[C@H]1CN(C)C(=O)Cc1ccccn1	·	·	·	·	·	-5.4[16.7 µM]	·
CCOC(=O)C1=C(C)N=c2s/c(=C/c3cccc([N+](=O)[O-])c3O)c(=O)n2C1c1ccccc1 (stereo not drawn)	1.9	-22.6	1.4	63.1*	7.4	-5.2	8.65µM*
O=C(C[C@@H]1C[C@H]2c3cc(NC(=O)NC4CCCCC4)ccc3O[C@H]2[C@@H](CO)O1)NCc1cccnc1	1.4	·	·	·	·	-5.9[16.7 µM]	·
COc1cc(/C=C2\C(=O)ON=C2c2ccc(Cl)cc2)ccc1O	-0.9	·	·	60.9*	·	9.7	-4.2%
CCN(CC)C(=O)C1CCCN(Cc2ccc(OC)c(C)c2C)C1 (stereo not drawn)	1.1	-6.7	3.1	52.8*	-4.9	-30.6	-5.0%
C[C@@H]1CN([C@H](C)CO)C(=O)CCCn2nncc2CO[C@@H]1CN(C)Cc1ccc(C(F)(F)F)cc1	·	·	·	·	·	-10.3[16.7 µM]	·
CO[C@@H]1CN(C)C(=O)c2ccc(NC(=O)C3CCC3)cc2OC[C@H](C)N(Cc2nccs2)C[C@@H]1C	-16.9	·	·	·	·	·	·
Nc1nc(Nc2ccc(Cl)cc2)nc2ccccc12	·	20.4	-13.0	·	0.6	i	·
CCOC(=O)[C@@H]1[C@H]2COc3ccc(Br)cc3[C@@H]2N2C(=O)N(c3ccc(OC)cc3)C(=O)[C@@]12C	5.2	-0.4	1.5	·	6.6	53.2	·
Cc1ccccc1NC(=O)COC(=O)c1ccc(S(C)(=O)=O)c([N+](=O)[O-])c1	?	-0.1	-3.8	0.9	6.0	18.2	·
O=S(=O)(NC(=S)c1ccccc1)c1ccccc1	17.4	2.4	2.1	-0.4	-9.8	-2.7	·
CC(=O)Nc1ccc(NCc2ccc(C)s2)cc1	-26.6	-35.5	-2.2	55.8*	0.6	-13.8	-3.4%
COc1ccc(OC)c(/C=C2\SC(=S)N(NS(=O)(=O)c3ccc(C)cc3)C2=O)c1	3.8	-6.7	2.1	51.6*	2.4	-6.7	-11.1%
Cc1noc(C)c1NC(=O)Nc1cccc2c1O[C@H](CN(C)C(=O)Nc1ccc(C(F)(F)F)cc1)[C@H](C)CN([C@H](C)CO)C2=O	12.9	·	·	·	·	-7.1[16.7 µM]	·
O=C(NC(=S)Nc1ccccc1N1CCCC1)c1ccco1	22.0	·	-0.2	74.1*	-4.1	-9.0	-3.8%
Cc1ccc(/C=C2/SC(=O)NC2=S)o1	·	-1.6	0.6	176.8*	4.8	·	-13.3%
COc1ccccc1C(CCNCc1ccccc1)c1ccc(OC(C)C)cc1 (stereo not drawn)	2.1	42.9	-5.8	-0.4	-5.3	22.2	·
COc1ccc(COc2ncnc3ccc(Br)cc23)cc1F	-15.8	0.3	-2.2	122.2*	-7.8	-23.8	-3.1%
COc1ccc2c(c1)CCc1c(C(=O)Nc3ccc(OC)c(OC)c3)noc1-2	·	19.4	-1.6	-6.4	0.8	-33.2	·
COc1cccc(/C=N/NC(=O)N/N=C/c2cccc(OC)c2O)c1O	17.3	65.8	-4.4	1.3	30.9	47.6	·
SMILES	PAX8 inh HTS	Shn3 inh set2	N-glyco inh	NSD2 inh	EBV LMP1 NFkB	Env fusion inh	Alpha artifact
Clc1ccccc1CN(Cc1ccccc1)c1ncnc2nc[nH]c12	·	6.5	0.4	-3.8	9.5	·	·
CC(=O)N1CC(=O)N2[C@H](CO)[C@H](c3ccc(-c4ccncc4)cc3)[C@@H]2C1	-34.8	·	·	·	·	·	·
CC(C)(C)C(=O)NC1CC2CCCC(C1)N2C(=O)Nc1ccc(Cl)cc1 (stereo not drawn)	0.4	-0.4	0.0	56.0*	-9.2	-10.3	4.9%
Cc1cc(C)n(-c2ncccc2[N+](=O)[O-])n1	-7.8	-0.6	1.4	51.6*	3.2	-2.2	-6.9%
O=C(CCl)Nc1cccc(-c2cnc3ccccc3n2)c1	-78.2	-262.1	-7.4	1.9	-31.7	-212.7	·
CC(C)(C)/C=N/NC(=O)CNC(=O)c1ccc2c(c1)OCCO2	-12.6	-10.1	0.3	50.4*	6.2	-13.8	-3.8%
Cc1cccnc1NC(=O)c1ccc(S(=O)(=O)N2CC(C)OC(C)C2)cc1 (stereo not drawn)	-18.7	16.4	4.6	50.4*	0.0	-3.1	-1.2%
Cc1ccc(N2CN=c3s/c(=C\c4ccccn4)c(=O)n3C2)cc1	-8.5	-92.8	-0.1	59.4*	-8.0	-49.7	-8.5%
C[C@H](CO)N1C[C@H](C)[C@H](CN(C)CC2CC2)Oc2ccc(NC(=O)C3CC3)cc2CC1=O	3.6	·	·	·	·	7.9[16.7 µM]	·
CCOC(=O)c1ccc(-n2c(C)ccc2C)cc1	3.2	-7.2	0.5	-1.0	-4.6	7.0	·
OC[C@@H]1[C@@H](c2ccccc2)C(c2ccccc2)=NN1c1ccccc1	19.7	0.8	-0.7	·	-3.4	-26.9	·
O=[N+]([O-])c1cc2ncccc2c2ncccc12	24.4	15.7	6.5	56.1*	5.6	25.1	-6.3%
CCCCn1c(NC(=O)c2ccccc2Cl)c(C#N)c2nc3ccccc3nc21	30.3	-4.0	0.7	113.8*	11.2	-7.2	4.1%
